Screening data from PubChem BioAssay.
Cav32 inh: human Cav3.2 channel inhibition, primary screen; O95180; Cav3.2-expressing cells, Fluo-4 calcium fluorescence FDSS; active compounds read low; B-score at 10 µM; actives 4% (n = 100,000); AID 449739;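 active means single-dose well whose peak fluorescence ratio is a statistical outlier from its plate by either plate-standardised score or position-corrected B-score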
PostGolgi yeast: growth inhibition of a yeast mutant, post-Golgi transport screen; post-Golgi transport phenotypic cell assay; inhibition, % at 10 µM; actives 0.9% (n = 98,000);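 further: yeast cells grown in 1536-well plates; yeast grown about 18 h at 30C before absorbance read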
sEH inh: blocks human soluble epoxide hydrolase activity | P34913 | inhibition, % at 2 µM | actives 0.34% (n = 91,000) | recombinant human sEH enzymatic activity assay; in the data active means inhibition above about 80%
PostGolgi ctrl: inhibits growth of the yeast control strain. efflux-deficient yeast background strain, growth absorbance A615, 16 h. inhibition, % at 10 µM. actives 5% (n = 98,000). AID 738
sEH activator: soluble epoxide hydrolase (human) activation; P34913; purified human sEH enzymatic activity, activator screen; activation, % at 2 µM; actives 0.04% (n = 91,000); in the data active means activation above about 37%
* hit, by the source's call; · = no result shown. Shown are actives, neighbours in structure and some others; about 7.8% of the full set was active somewhere. Unless noted, no stated cut-off is given here; in the data, active means inhibition above about 30%; inactive means the rest.

SMILES	Cav32 inh	PostGolgi yeast	sEH inh	PostGolgi ctrl	sEH activator
CC12CC(NC(=O)N1c1ccc(C(=O)N3CCN(c4ccc(F)cc4)CC3)cc1)c1ccccc1O2 (centres undefined)	-5.3*	2	-2	-4	3
CCOC(=O)c1c(C)[nH]c(C(=O)CN2C(=O)NC(C)(c3ccc4ccccc4c3)C2=O)c1C (centres undefined)	-0.078	-5	·	24	·
C=CCOc1nc2c(c(=O)n(Cc3ccc(Cl)cc3)c(=O)n2C)n1C	-0.39	-10	·	3	·
CN(Cc1ccccc1)C(=O)CN(c1ccc(F)cc1)S(=O)(=O)c1ccc2c(c1)OCCO2	-5*	·	9	·	-4
Cc1ccc(C(=O)Nc2onc(C)c2C#N)cc1	0.026	-1	0	3	2
Cc1nn(Cc2ccccc2Cl)c2sc(C(=O)NCc3ccc4c(c3)OCO4)cc12	-3.5*	-4	41	29	-44
O=S(=O)(c1ccccc1)n1nc(-c2ccccc2)nc1NCc1ccco1	-4.5*	2	11	36*	-10
COc1ccc(NC(=O)C(C/C=C(/C)Cl)C(C)=O)cc1 (centres undefined)	-0.3	·	-8	·	11
N#Cc1cc2c(nc1SCC1COc3ccccc3O1)CCC2 (centres undefined)	-6.2*	-6	3	20	-3
CC(C)CC(NC(=O)C(COC(C)(C)C)NC(=O)C(Cc1ccc(O)cc1)NC(=O)C(CO)NC(=O)C(Cc1c[nH]c2ccccc12)NC(=O)C(Cc1cnc[nH]1)NC(=O)C1CCC(=O)N1)C(=O)N[C@@H](CCCN=C(N)N)C(=O)N1CCCC1C(=O)NNC(N)=O (some centres undefined)	0.12	·	·	·	·
O=C(Nc1ccc2oc(-c3ccccc3)nc2c1)c1cccnc1	-0.31	-10	16	15	-14
NC(=O)C1=C[C@@H](c2ccc(C(F)(F)F)cc2)C[C@@H](OCCCCO)O1	0.024	·	·	·	·
Cc1ccc(CN(c2ccc(C(=O)Nc3cccnc3)cc2)S(C)(=O)=O)cc1	-2.2	-7	1	7	1
CC1Cc2ccccc2N1c1ncnc2c1nnn2Cc1ccccc1 (centres undefined)	-1.5	10	-4	42*	1
CC(=O)NCCc1ccc(S(=O)(=O)Nc2cccnc2)cc1	-0.47	5	7	33*	-4
O=C(O)C(=O)/C(=C\c1cccc2ccccc12)c1ccc2ccccc2n1	-5.5*	3	8	22	-9
CCC(C)N1CCN(C(=O)c2cccs2)CC1 (centres undefined)	-0.026	·	-13	·	13
Cc1ccc(OCCn2c(NC(=O)c3ccco3)nc3ccccc32)cc1	0.75	-11	4	-4	-4
Cn1c(NC(=O)CCc2ccccc2)cc(=O)n(C)c1=O	-0.29	-5	-11	36*	15
CCCNC(=S)Nc1ccc2nc(-c3ccccn3)c(-c3ccccn3)nc2c1	·	-1	6	9	-5
O=C(Nc1cnn(Cc2ccc(Cl)cc2Cl)c1)c1cc(-c2cccs2)on1	-0.52	1	·	-1	·
Cc1ccc(NC(=O)CN(C)S(=O)(=O)c2cccc3nsnc23)cc1Cl	-7.2*	-1	8	17	-2
Cc1cc(C)cc(NC(=O)C2(c3ccccc3)CC2(Cl)Cl)c1 (centres undefined)	-6.1*	11	10	28	-11
O=C(O)c1cc(-c2ccccc2)nn1CC1CC(c2cccc([N+](=O)[O-])c2)=NO1 (centres undefined)	1.1	·	·	·	·
CCCCCCc1nc2ccccc2c(=O)n1NC(=O)c1c(O)c2cccc3c2n(c1=O)CC3	·	·	13	·	-13
SMILES	Cav32 inh	PostGolgi yeast	sEH inh	PostGolgi ctrl	sEH activator
CCOC(=O)N1CCC(=C2c3ccc(Cl)cc3CCc3cccnc32)CC1	-4.7*	·	·	·	·
COc1ccc2cc(C3(C)NC(=O)N(CC(=O)NCCC4=CCCCC4)C3=O)ccc2c1 (centres undefined)	-7.4*	-4	-7	-2	8
CC1=CC(C)(C)Nc2ccc(OC(=O)CN3C(=O)c4cccc5cccc(c45)C3=O)cc21	·	33*	-18	-8	21
CCN(CC)CCNC(=O)c1ccc(CS(=O)(=O)c2ccc(Br)cc2)o1	1.2	0	-11	6	11
O=S(=O)(Cc1cc(Oc2ccccc2)nc(-c2ccccc2)n1)c1ccccc1	-5.1*	5	2	11	-5
CC(C)(C)C(=O)Nc1nc(=S)ss1	-5*	20	-12	20	12
c1ccc(OCCSc2nnnn2-c2ccccc2)cc1	-6*	1	2	8	-3
O=[N+]([O-])c1cccnc1N1CCC(c2cc(-c3ccc(Cl)cc3)n[nH]2)CC1	-1.7	3	-17	69*	16
O=c1[nH]cnc2c1cnn2Cc1ccccc1	-0.046	3	·	-3	·
COc1ccc(Cl)cc1C(=O)Nc1ccccc1N1CCN(C(=O)C(C)C)CC1	-4.2*	11	-4	54*	3
CCOC(=O)CSC1=C(C#N)C(c2ccc(C)cc2)C(C(=O)OC)C(=O)N1 (centres undefined)	0.85	-2	-2	8	3
Cc1cc(O)ccc1Nc1nc2ccccc2nc1Nc1ccc(O)cc1C	-0.34	16	1	-2	-2
Cc1ccc(N2C(=O)CC(Sc3nc4ccccc4o3)C2=O)cc1Cl (centres undefined)	0.17	-3	-2	39*	1
Cc1ccc(S(=O)(=O)N2CCN(CC(=O)NC3CCCc4ccccc43)CC2)c(C)c1 (centres undefined)	-2.4	0	12	33*	-10
CO/N=C(\Cn1ncc(N2CCCC2)c(Br)c1=O)c1ccc(Cl)cc1	-2.1	-15	4	19	-1
O=S(=O)(c1cccc(-c2csc(-c3cccnc3)n2)c1)N1CCCCC1	-1.2	-2	13	32*	-14
O=C(Nc1ccc(Br)cc1)c1ccc(CSC2=NCCS2)cc1	-0.046	2	58	34*	-56
Cc1ccc(O)c(C(=O)c2cnn(C(=O)Cc3csc(C)n3)c2)c1	-1.3	1	·	-5	·
O=C1c2ccccc2C(Nc2ccc(F)c(Cl)c2)N1Cc1ccco1 (centres undefined)	-6*	0	-2	26	1
COc1ccc2c(c1)C(C)CC(C)(C)N2C(=O)CSc1nc2ccccc2s1 (centres undefined)	-7.6*	-6	·	17	·
CCOC(=O)c1c(-c2ccc(C)o2)csc1NC(=O)CSc1nnc(C)s1	-6.2*	-6	-11	23	10
COC1(OC)N=C(N)C2(C#N)C(c3cccc(Oc4ccccc4)c3)C12C#N (centres undefined)	-5*	-1	-5	8	5
COc1ccc(CC2NCCC3=CC(=O)CCC32)cc1O (centres undefined)	1.1	·	·	·	·
Cc1cc(=O)[nH]c(SCC(=O)c2c(N)n(C)c(=O)n(C)c2=O)n1	0.32	-7	-5	3	3
CCOc1cc(NC(=S)Nc2ccccc2OC)c(OCC)cc1NC(=O)c1ccccc1C	-3.5	-8	2	25	0
CCC1(C(=O)c2ccccc2)C2c3cc(Br)ccc3OC(=O)C21C(=O)N1CCOCC1 (centres undefined)	-4.3*	-4	-1	22	2
COc1cccc(-n2cnc3scc(-c4cccs4)c3c2=O)c1	·	-3	3	1	0
COc1ccccc1-c1c(C)nn2c(N3CCC4(CC3)OCCO4)cc(C)nc12	0.27	4	-2	98*	7
c1ccc(C2=Nn3c(nnc3-c3ccncc3)SC2)cc1	0.79	-5	3	6	-5
COc1ccc(C2(O)CCN(CC(=O)Nc3nccs3)CC2)c(OC)c1	-4.7*	3	-12	4	10
